An excerpt weighted towards active compounds, which were near 14% of everything screened.
Sm TGR block: qHTS Assay for the Inhibitors of Schistosoma Mansoni Peroxiredoxins; purified TGR, DTNB reduction, TNB absorbance 405 nm; AID 485364, 2010; 360,000 compounds, 3% hits; Potency, µM (top dose mostly 114 µM), actives largely listed as inhibitors; note: nearly all actives have a fitted effect of over 60% in size
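First, TGR (20 nM dispensed) and NADPH were mixed with compound. Second, a 15 min room-temperature incubation followed. Third, further NADPH and then DTNB were added to start the reaction. Finally, TNB absorbance was monitored kinetically.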
FBPA Giardia inh: qHTS Assay for Inhibitors of Fructose-1,6-bisphosphate Aldolase from Giardia Lamblia | AID 2451, 2010 | 290,000 compounds, 0.71% hits | purified Giardia FBPA | A8B2U2 | Potency, µM (highest dose often 59.6 µM), usual class: inhibitors; note: nearly all actives have a fitted effect of over 55% in size
Target sequence (A8B2U2 whole entry, looked up): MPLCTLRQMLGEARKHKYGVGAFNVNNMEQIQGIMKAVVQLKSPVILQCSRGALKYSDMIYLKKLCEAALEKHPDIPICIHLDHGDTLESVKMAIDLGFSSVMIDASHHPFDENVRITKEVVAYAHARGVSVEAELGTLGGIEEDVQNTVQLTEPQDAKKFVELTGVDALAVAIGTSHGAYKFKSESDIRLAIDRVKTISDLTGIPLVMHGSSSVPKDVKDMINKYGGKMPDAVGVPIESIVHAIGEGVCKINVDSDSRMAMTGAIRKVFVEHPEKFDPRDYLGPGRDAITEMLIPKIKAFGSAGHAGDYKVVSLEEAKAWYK
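40 nM FBPA preincubated 10 min at RT with compound (up to 57.5 uM final), then substrate plus GAPDH/TPI/NAD/arsenate coupling and diaphorase/resazurin added. Fluorescence read after 20 min at RT, 525/598 nm.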
Pf growth 48h: Primary qHTS for delayed death inhibitors of the malarial parasite plastid, 48 hour incubation; Potency, µM (series often up to 28.7 µM), usual class: inhibitors; 310,000 compounds, 5.9% hits; P. falciparum luciferase growth in erythrocytes, 48 h
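Luciferase-expressing parasites in RBCs, 2% Hct / 0.1% parasitemia final; RPMI 1640 + 0.5% Albumax; 37 C, 5% CO2, one generation; luminescence read-out, lower signal = inhibition.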
Pf growth 96h: Primary qHTS for delayed death inhibitors of the malarial parasite plastid, 96 hour incubation | P. falciparum luciferase reporter growth, 96 h | 320,000 compounds, 6.9% hits | AID 504834, 2011 | Potency, µM (top dose mostly 28.7 µM), usual class: inhibitors
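P. falciparum expressing integrated firefly luciferase, in erythrocytes at 2% hematocrit, 0.05% parasitemia, incubated with compounds 96 h at 37 C, 5% CO2. Growth inhibition read as loss of luminescence; two-generation exposure targets delayed-death apicoplast inhibitors.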
HCMV antiviral: qHTS Assay for inhibitors of the human cytomegalovirus (HCMV). HFF cells, HCMV-luciferase reporter, 72 h; active compounds read low. activity change, negative = inhibition, % at 57.5 µM. 410,000 compounds, 4.5% hits. AID 1259415, 2018; in the data active = activity change below about -60%; inconclusive = no clear call, values can overlap the other calls; inactive = above about -39%
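Human foreskin fibroblasts infected with luciferase-reporter HCMV at MOI 1 PFU/cell, compounds at two doses. Luciferase measured 72 h post infection; normalized to buffer-only basal and Salinomycin (10uM) controls.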
Large screens that a line does not name were inactive. Unless noted, calls come from the whole dose curve; as a rule, active = well fitted curve in the direction sought with a large enough effect; inconclusive = small, poorly fitted or top-dose-only effect, or another doubt; inactive = no such curve, though single readings can be large; an effect the other way counts as inactive or inconclusive.

O=C(NCc1cccc2[nH]ccc12)C1CCC(=O)N(CCc2ccccc2)C1 (centres undefined)	Pf growth 96h inconclusive (no result: FBPA Giardia inh)
CC(=O)Nc1ccc2c(c1)C(C)(C)C(C)N2C (centres undefined)	Pf growth 96h 10µM, HCMV antiviral inconclusive
COc1cccc(CNC(=O)CCCn2c(=S)[nH]c3cc4c(cc3c2=O)OCO4)c1	Pf growth 48h inconclusive (no result: FBPA Giardia inh)
Cc1cc(C)cc(OCC(=O)OCCN2C(=O)c3ccccc3C2=O)c1	none (no result: Pf growth 48h)
O=C(Cc1ccc(F)cc1)OCC(=O)c1cc2ccccc2o1	none
CC(=O)N1CN(Cc2ccccn2)Cc2c1sc1c2CCCC1	Sm TGR block 40µM (no result: Pf growth 96h)
Cn1ncc([N+](=O)[O-])c1C(=O)Nc1ccc(-c2nc3ccccc3o2)cc1	Pf growth 96h 4.65µM
O=C(CSc1nc(=O)n(Cc2ccco2)c2c1CCC2)Nc1cccc(F)c1	none (no result: FBPA Giardia inh, Pf growth 48h, Pf growth 96h)
CC1CC(C)CN(S(=O)(=O)c2ccc3oc(=O)ccc3c2)C1 (centres undefined)	none (no result: FBPA Giardia inh)
Cc1cccc(C)c1OCc1cc(C(=O)N2CCN(c3ccccc3)CC2C)no1 (centres undefined)	none (no result: FBPA Giardia inh)
O=C(NCc1ccccc1)c1cc(C2CCCCN2C(=O)c2cccs2)on1 (centres undefined)	none (no result: Sm TGR block, FBPA Giardia inh, Pf growth 48h, Pf growth 96h)
CC1CCCC1/C(=N/O)c1ccccc1 (centres undefined)	none
CCOC(=O)c1cnc(SC)nc1Sc1cc(Cl)ccc1Cl	Pf growth 48h inconclusive, Pf growth 96h 10µM
O=C(CCNc1cccc(F)c1)c1cc2ccccc2o1	Sm TGR block 0.35µM, Pf growth 96h inconclusive, HCMV antiviral inconclusive
N#Cc1ncc(-c2ccc3c(c2)OCCOCCOCCOCCO3)nc1C#N	Pf growth 48h inconclusive, Pf growth 96h 12µM, HCMV antiviral -73
CSc1ccc(S(=O)(=O)N2CCC(C(=O)NCc3ccco3)CC2)cc1	Pf growth 48h 1.7µM, Pf growth 96h inconclusive
COc1cccc(-c2noc(C3CC(=O)N(c4ccc(F)cc4)C3)n2)c1OC (centres undefined)	none (no result: FBPA Giardia inh, Pf growth 48h, Pf growth 96h)
C=CC[C@](C)(Nc1ccc(OC)cc1)C(=O)OCC	none (no result: Sm TGR block, Pf growth 48h, Pf growth 96h, HCMV antiviral)
Cc1ccc(Cl)cc1NC(=S)N(CCCN1CCN(C)CC1)Cc1cccs1	none
COc1ccc(C(=O)Nc2ccc3c(c2)OCCO3)cc1S(=O)(=O)N1CCOCC1	Pf growth 48h inconclusive, Pf growth 96h 10.4µM (no result: FBPA Giardia inh)
CN1CCN(C(c2ccc(Br)cc2)c2cc(Cl)c3cccnc3c2O)CC1 (centres undefined)	Sm TGR block 0.63µM, Pf growth 48h 12µM, Pf growth 96h 7.4µM
N#Cc1c(-c2ccco2)cc(C2CC2)nc1N	Sm TGR block 10µM
O=C(NC1CCN(Cc2ccccc2)CC1)c1ccccc1NS(=O)(=O)c1ccc(F)c(F)c1	none (no result: Sm TGR block, FBPA Giardia inh, Pf growth 48h, Pf growth 96h)
Cc1c(C(=O)N2CCCCC2)c(S(=O)(=O)NCc2ccc(F)cc2)c(C)n1C	Sm TGR block inconclusive
CC(C)CCN(C(=O)COc1ccc(C#N)cc1)c1c(N)n(Cc2ccccc2)c(=O)[nH]c1=O	none (no result: Sm TGR block, HCMV antiviral)
Nc1nc(-c2ccccc2)cc(C(F)(F)F)n1	none
CC(C)(C)OC(=O)N1CCCC(C(=O)Nc2ccc(C(=O)NCc3ccccc3)cc2)C1 (centres undefined)	none (no result: Sm TGR block, FBPA Giardia inh, Pf growth 48h, Pf growth 96h)
Cc1ccc(-c2cc(C(=O)Nc3cc(C)on3)c3ccccc3n2)cc1	Pf growth 48h inconclusive
O=[N+]([O-])c1cnn(-c2nc(-c3ccccc3)cc(C(F)(F)F)n2)c1	HCMV antiviral -76
COc1ccc(-c2[nH]c(-c3ccc4c(c3)OCO4)nc2-c2ccccc2)cc1	Pf growth 48h inconclusive, Pf growth 96h inconclusive
NS(=O)(=O)c1ccc(CCNC(=O)c2ccc3ccccc3n2)cc1	none
O=C(NCc1ccc(Cl)cc1)C1CCN(C(=O)Cc2ccccc2)CC1	Pf growth 96h 12µM, HCMV antiviral -68
COc1cc2c(c(OC)c1OC)-c1c(cc3c(c1O)OCO3)C[C@@H](C)[C@@H](C)C2	Pf growth 48h inconclusive, Pf growth 96h 10.4µM, HCMV antiviral inconclusive
FC(F)(F)Oc1ccccc1C(c1nnnn1Cc1ccccc1)N1CCN(C/C=C/c2ccccc2)CC1 (centres undefined)	none (no result: Sm TGR block, FBPA Giardia inh, Pf growth 48h, Pf growth 96h)
O=C(N/N=C/c1ccccc1)C(=O)N/N=C/c1ccccc1	none
CCc1ccc([C@@H]2C[C@H]3[C@@H](CN2S(=O)(=O)c2ccc(C)cc2)C(=O)C[C@@H](c2cccc(Cl)c2)N3S(=O)(=O)c2ccc(C)cc2)cc1	none (no result: Sm TGR block, FBPA Giardia inh, Pf growth 48h, Pf growth 96h)
Cc1nn(CC(=O)NCCc2ccc(Cl)cc2Cl)c(C)c1[N+](=O)[O-]	Pf growth 48h 11.7µM, Pf growth 96h inconclusive, HCMV antiviral inconclusive
Nc1ncnc2c1nc(Br)n2[C@@H]1O[C@H]2COP(=O)(O)O[C@@H]2[C@@H]1O	none (no result: Sm TGR block, Pf growth 48h, Pf growth 96h, HCMV antiviral)
Cc1ccc(C)c(OCc2cc(C(=O)N3CCN(c4ccccc4C)CC3C)no2)c1 (centres undefined)	Pf growth 96h 11.7µM
C=C1C(=O)O[C@@H]2C[C@@H](C)[C@@H]3C4OC4C(=O)[C@@]3(C)[C@@H](O)[C@H]12 (some centres undefined)	Sm TGR block 40µM, Pf growth 48h 3.3µM, Pf growth 96h 3.3µM, HCMV antiviral -79
CCOc1ccc(Br)cc1C(=O)N/N=C/c1cccc(C)n1	none
Cc1cc(N2C(=O)CCC2=O)n(-c2ccccc2)n1	Pf growth 96h 10µM
CC(=O)c1[nH]c(C)c(C(=O)NCc2ccc(Cl)cc2)c1C	HCMV antiviral -93.6 (no result: FBPA Giardia inh, Pf growth 48h, Pf growth 96h)
Cc1ccc(NC(=O)C(=O)NCC(c2ccc3c(c2)OCO3)N2CCN(C)CC2)cc1C (centres undefined)	none (no result: FBPA Giardia inh, Pf growth 48h, Pf growth 96h)
O=C(Cc1ccc2c(c1)OCCO2)Nc1ccc(Cl)c(S(=O)(=O)N2CCOCC2)c1	Pf growth 48h inconclusive, Pf growth 96h 9.28µM (no result: FBPA Giardia inh)
COc1ccc(/C=C2\SC(=O)N(CCC(=O)N3CCCCC3CCO)C2=O)cc1 (centres undefined)	Pf growth 48h inconclusive, Pf growth 96h inconclusive (no result: FBPA Giardia inh)
COc1cc2c(C(=O)Nc3ccccc3F)cn(C)c(=O)c2cc1OC	Sm TGR block inconclusive, Pf growth 96h 8.28µM
CC(CNc1nc2ccccc2c2nc(-c3ccccc3)nn12)c1ccccc1 (centres undefined)	HCMV antiviral -93.8 (no result: FBPA Giardia inh, Pf growth 48h, Pf growth 96h)
CN1CCN(C2CCN(c3ccc(Nc4nnc(Cl)c(Nc5ccccc5S(C)(=O)=O)n4)c(OC(CF)CF)c3)CC2)CC1	none (no result: Sm TGR block, FBPA Giardia inh, Pf growth 48h, Pf growth 96h)
COc1ccc(OC)c(N2C(=O)/C(=C/c3ccco3)C(=O)NC2=S)c1	Sm TGR block 32µM, FBPA Giardia inh inconclusive, Pf growth 96h inconclusive (no result: HCMV antiviral)
CCOc1ccc(Cl)cc1CSc1n[nH]c(C)n1	Pf growth 48h inconclusive, HCMV antiviral -71.8 (no result: Sm TGR block)
COc1ccc(/C(C)=N/NC(=S)NCCc2ccccc2)c(O)c1	Pf growth 48h 0.41µM, Pf growth 96h inconclusive, HCMV antiviral inconclusive
Cn1ccc(-c2ccccc2)n1	Pf growth 96h 1.7µM
Cc1ccc(-c2nc(CS(=O)CC(=O)NCc3ccccn3)c(C)o2)cc1 (centres undefined)	Sm TGR block 56µM (no result: Pf growth 48h)
O=C(Nc1nccs1)c1ccccc1[N+](=O)[O-]	Pf growth 96h inconclusive
COc1ccccc1NC(=O)c1ccc(N2CC3CC(C2)c2cccc(=O)n2C3)c(NC(=O)c2ccncc2)c1 (centres undefined)	Pf growth 48h inconclusive, Pf growth 96h inconclusive
Cc1oc(-c2cccs2)nc1CNC[C@H]1O[C@@H](n2cnc3c(N)ncnc32)[C@H](O)[C@@H]1O	none (no result: Sm TGR block, FBPA Giardia inh, Pf growth 48h, Pf growth 96h)
Cc1c(N2C(=O)/C(=C\c3ccc(N(C)C)cc3)N(C)C2=S)c(=O)n(-c2ccccc2)n1C	HCMV antiviral -65
